Assay in all cases: DAPPL (digital affinity profiling via proximity ligation, sequencing); 10 mM Tris-HCl pH 7.5, 50 mM NaCl, 1 mM DTT, 4% glycerol, room temperature, 30 min; GST-TFs on glutathione beads, 16-mer random dsDNA library, 0.1% formaldehyde crosslink after washing; high values mean tight binding
Assay [1] has as its target T1, FEV (Homo sapiens, UniProt Q99581 1-238).
T1 sequence: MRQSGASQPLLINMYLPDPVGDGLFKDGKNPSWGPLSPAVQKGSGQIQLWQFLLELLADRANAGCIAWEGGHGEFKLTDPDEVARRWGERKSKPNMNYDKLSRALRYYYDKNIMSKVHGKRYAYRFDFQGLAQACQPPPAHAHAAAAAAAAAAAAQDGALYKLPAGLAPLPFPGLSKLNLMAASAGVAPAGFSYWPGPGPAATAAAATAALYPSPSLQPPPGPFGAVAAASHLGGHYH
Conditions: protein: recombinant; tags: N-terminal GST; dsDNA, one strand shown. The essentials: (§1)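 After expression in yeast as GST fusions, human transcription factors were bound to glutathione beads, DNA-barcoded and mixed with a tag-only sample. The pools were incubated with 200 nmole of a 16-mer random double-stranded DNA library in Tris/NaCl/DTT/glycerol buffer (30 min, room temperature), washed and crosslinked with 0.1% formaldehyde. Proximity ligation with BsaI/T4 ligase ran for 1 h at 37 °C, before PCR amplification and sequencing on an Illumina NextSeq500. Binding signal is a hexamer's read frequency for a factor divided by its frequency for the tag-only sample.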

Assay [2] has as its target ETV5 (Homo sapiens, UniProt P41161 1-510). To be noted: protein: recombinant; tags: N-terminal GST; dsDNA, one strand shown. The essentials:
as §1

In assay [3] the target is HSF1 (Homo sapiens, UniProt Q00613 1-529). Conditions: protein: recombinant; tags: N-terminal GST; chain copies: 3; dsDNA, one strand shown. The essentials:
as §1

Assay [4] deals with T2, SPIC (Homo sapiens, UniProt Q8N5J4 1-248).
T2 sequence: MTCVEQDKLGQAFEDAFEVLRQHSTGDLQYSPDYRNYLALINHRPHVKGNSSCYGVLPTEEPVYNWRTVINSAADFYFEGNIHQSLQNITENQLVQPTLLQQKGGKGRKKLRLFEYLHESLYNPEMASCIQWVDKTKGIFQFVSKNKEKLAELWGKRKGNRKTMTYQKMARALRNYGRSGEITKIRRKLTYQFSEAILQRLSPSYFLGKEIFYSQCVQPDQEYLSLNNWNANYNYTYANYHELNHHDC
Conditions: protein: recombinant; tags: N-terminal GST; dsDNA, one strand shown. The essentials:
as §1

In assay [5] the target is ELF4 (Homo sapiens, UniProt Q99607 1-663). To be noted: protein: recombinant; tags: N-terminal GST; dsDNA, one strand shown. In short, it runs like this: as §1
The target in assay [6] is T3, ELK4 (Homo sapiens, UniProt P28324-2 1-405).
T3 sequence: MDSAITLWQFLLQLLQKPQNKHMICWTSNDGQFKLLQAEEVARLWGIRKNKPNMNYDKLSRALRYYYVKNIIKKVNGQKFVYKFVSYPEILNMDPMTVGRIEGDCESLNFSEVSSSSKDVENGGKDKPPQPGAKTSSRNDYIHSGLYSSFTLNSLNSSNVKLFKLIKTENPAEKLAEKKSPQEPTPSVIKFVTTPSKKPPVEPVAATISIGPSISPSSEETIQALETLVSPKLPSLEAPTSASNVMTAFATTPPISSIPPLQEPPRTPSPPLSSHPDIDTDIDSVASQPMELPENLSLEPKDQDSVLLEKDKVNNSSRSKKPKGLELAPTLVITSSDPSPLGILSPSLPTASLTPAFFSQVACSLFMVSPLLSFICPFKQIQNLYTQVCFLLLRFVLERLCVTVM
To be noted: protein: recombinant; tags: N-terminal GST; dsDNA, one strand shown. In short, it runs like this: as §1

For assay [7], the target named is T4, ETV2 (Homo sapiens, UniProt O00321 1-342).
T4 sequence: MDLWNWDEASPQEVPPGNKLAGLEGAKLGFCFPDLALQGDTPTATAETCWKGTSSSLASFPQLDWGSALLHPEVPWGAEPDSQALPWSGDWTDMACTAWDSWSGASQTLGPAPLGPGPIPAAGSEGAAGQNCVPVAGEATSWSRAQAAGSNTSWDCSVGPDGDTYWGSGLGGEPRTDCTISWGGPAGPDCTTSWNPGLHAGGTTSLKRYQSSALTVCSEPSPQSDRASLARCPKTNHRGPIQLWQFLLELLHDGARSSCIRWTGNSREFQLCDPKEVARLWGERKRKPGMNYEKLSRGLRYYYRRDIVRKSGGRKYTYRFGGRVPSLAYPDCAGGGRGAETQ
Conditions: protein: recombinant; tags: N-terminal GST; dsDNA, one strand shown. In short, it runs like this: as §1

The target of assay [8] is T5, ELF3 (Homo sapiens, UniProt P78545 1-371).
T5 sequence: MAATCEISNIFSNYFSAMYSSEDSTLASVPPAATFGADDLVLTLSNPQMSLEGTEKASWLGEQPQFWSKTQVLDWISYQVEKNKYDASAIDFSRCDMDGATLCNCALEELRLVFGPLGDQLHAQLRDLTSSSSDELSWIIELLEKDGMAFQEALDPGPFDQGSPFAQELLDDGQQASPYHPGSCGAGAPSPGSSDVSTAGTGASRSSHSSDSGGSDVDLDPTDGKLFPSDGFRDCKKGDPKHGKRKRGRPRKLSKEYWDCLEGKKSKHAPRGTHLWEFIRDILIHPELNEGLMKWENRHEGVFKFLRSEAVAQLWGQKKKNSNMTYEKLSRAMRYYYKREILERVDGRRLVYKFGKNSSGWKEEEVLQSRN
Conditions: protein: recombinant; tags: N-terminal GST; dsDNA, one strand shown. The essentials: as §1

Assay [9] deals with CRX (Homo sapiens, UniProt O43186 1-299). Conditions: protein: recombinant; tags: N-terminal GST; dsDNA, one strand shown. The essentials: as §1
In assay [10] the target is ETV1 (Homo sapiens, UniProt P50549 1-477). Conditions: protein: recombinant; tags: N-terminal GST; dsDNA, one strand shown. In short, it runs like this: as §1
In assay [11] the target is T6, ERF (Homo sapiens, UniProt P50548 1-548).
T6 sequence: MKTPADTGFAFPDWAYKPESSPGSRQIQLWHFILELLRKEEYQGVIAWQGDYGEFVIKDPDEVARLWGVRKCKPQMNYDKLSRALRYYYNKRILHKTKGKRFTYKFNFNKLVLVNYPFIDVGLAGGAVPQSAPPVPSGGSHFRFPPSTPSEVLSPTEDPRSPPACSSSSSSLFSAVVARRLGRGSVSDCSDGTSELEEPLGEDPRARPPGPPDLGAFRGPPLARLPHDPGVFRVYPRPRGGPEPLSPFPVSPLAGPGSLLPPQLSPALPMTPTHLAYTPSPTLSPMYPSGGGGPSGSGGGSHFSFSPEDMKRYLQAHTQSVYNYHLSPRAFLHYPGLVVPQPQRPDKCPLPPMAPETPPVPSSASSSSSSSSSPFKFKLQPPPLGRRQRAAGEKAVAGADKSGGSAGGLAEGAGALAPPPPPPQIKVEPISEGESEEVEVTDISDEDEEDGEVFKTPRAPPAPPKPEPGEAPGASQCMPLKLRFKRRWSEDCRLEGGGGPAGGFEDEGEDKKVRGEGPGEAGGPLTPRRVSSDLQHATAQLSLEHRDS
Conditions: protein: recombinant; tags: N-terminal GST; dsDNA, one strand shown. In short, it runs like this:
as §1

Assay [12] deals with T7, ETV3L (Homo sapiens, UniProt Q6ZN32 1-361).
T7 sequence: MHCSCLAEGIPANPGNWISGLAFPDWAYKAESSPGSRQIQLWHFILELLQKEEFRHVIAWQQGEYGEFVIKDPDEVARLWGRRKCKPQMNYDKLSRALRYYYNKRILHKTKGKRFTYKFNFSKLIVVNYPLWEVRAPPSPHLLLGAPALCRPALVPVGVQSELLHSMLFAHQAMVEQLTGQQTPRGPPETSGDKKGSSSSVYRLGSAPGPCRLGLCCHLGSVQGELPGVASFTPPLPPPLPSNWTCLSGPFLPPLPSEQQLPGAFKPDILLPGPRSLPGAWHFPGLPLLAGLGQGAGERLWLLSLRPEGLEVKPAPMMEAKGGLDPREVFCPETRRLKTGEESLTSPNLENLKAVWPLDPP
Conditions: protein: recombinant; tags: N-terminal GST; dsDNA, one strand shown. The essentials: as §1

Assay [13] has as its target T8, ETS2 (Homo sapiens, UniProt P15036 1-469).
T8 sequence: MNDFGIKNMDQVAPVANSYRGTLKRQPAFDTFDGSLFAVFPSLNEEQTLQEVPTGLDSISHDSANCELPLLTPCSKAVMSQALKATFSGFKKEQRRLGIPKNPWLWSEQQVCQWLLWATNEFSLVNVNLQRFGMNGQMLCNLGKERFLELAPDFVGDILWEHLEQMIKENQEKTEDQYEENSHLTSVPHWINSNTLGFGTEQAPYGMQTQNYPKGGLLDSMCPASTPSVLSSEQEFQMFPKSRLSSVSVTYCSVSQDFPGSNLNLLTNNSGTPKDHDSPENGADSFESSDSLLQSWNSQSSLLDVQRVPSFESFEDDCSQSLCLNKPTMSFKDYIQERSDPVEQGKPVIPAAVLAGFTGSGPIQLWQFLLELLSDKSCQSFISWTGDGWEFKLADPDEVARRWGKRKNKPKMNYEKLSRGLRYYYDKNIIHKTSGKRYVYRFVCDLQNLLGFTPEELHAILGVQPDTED
To be noted: protein: recombinant; tags: N-terminal GST; dsDNA, one strand shown. The essentials: as §1

The target in assay [14] is T9, SPDEF (Homo sapiens, UniProt O95238 1-335).
T9 sequence: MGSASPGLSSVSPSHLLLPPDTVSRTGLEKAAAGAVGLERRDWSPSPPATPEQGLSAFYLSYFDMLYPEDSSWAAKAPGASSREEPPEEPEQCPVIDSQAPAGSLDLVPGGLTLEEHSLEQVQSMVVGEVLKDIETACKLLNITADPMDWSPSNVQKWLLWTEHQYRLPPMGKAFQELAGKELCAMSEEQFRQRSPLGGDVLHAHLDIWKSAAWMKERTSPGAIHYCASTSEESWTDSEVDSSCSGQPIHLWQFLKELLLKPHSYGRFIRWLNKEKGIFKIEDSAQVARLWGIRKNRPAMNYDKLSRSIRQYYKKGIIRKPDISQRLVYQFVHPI
Conditions: protein: recombinant; tags: N-terminal GST; dsDNA, one strand shown. In short, it runs like this:
as §1

In assay [15] the target is T10, ETV7 (Homo sapiens, UniProt Q9Y603 1-341).
T10 sequence: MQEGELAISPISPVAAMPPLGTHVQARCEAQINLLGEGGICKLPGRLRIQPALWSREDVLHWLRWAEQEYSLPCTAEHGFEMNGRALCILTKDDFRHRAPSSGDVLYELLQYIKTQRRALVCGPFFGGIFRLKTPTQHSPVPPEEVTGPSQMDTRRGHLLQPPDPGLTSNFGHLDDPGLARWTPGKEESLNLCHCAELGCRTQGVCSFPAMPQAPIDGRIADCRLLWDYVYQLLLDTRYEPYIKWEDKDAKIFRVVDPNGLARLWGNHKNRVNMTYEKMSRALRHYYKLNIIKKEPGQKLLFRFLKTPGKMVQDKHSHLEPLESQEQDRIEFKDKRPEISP
Conditions: protein: recombinant; tags: N-terminal GST; dsDNA, one strand shown. In short, it runs like this: as §1

The target of assay [16] is T11, ELF5 (Homo sapiens, UniProt Q9UKW6-2 1-255).
T11 sequence: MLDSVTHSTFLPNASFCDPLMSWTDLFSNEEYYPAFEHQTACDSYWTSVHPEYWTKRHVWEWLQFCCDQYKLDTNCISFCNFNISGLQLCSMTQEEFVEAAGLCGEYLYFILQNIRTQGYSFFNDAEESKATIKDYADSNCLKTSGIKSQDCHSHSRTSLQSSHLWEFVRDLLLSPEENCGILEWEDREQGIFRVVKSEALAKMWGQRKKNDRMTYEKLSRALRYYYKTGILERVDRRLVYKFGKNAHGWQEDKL
To be noted: protein: recombinant; tags: N-terminal GST; dsDNA, one strand shown. In short, it runs like this: as §1

Assay [17] concerns the target T12, ETV3 (Homo sapiens, UniProt P41162-2 1-143).
T12 sequence: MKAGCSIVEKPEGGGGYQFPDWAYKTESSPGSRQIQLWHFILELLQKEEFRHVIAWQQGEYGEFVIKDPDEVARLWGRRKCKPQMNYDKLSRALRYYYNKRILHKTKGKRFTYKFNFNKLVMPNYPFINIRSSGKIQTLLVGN
To be noted: protein: recombinant; tags: N-terminal GST; dsDNA, one strand shown. The essentials:
as §1

For assay [18], the target named is ETV6 (Homo sapiens, UniProt P41212 1-452). To be noted: protein: recombinant; tags: N-terminal GST; dsDNA, one strand shown. In short, it runs like this: as §1
ETV6, sequence (P41212 whole entry): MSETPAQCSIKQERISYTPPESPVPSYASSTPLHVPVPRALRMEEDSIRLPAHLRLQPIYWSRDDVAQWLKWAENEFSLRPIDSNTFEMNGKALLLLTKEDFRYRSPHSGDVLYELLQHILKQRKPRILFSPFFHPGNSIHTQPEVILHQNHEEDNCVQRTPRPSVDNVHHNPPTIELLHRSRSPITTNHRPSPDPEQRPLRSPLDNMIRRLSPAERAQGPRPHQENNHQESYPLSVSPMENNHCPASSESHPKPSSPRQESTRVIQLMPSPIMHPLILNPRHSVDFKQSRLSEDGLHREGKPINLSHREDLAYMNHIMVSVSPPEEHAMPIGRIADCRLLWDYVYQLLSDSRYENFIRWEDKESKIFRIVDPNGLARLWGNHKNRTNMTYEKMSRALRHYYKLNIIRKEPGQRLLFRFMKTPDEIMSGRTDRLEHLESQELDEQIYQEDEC

CRX, sequence (O43186 whole entry): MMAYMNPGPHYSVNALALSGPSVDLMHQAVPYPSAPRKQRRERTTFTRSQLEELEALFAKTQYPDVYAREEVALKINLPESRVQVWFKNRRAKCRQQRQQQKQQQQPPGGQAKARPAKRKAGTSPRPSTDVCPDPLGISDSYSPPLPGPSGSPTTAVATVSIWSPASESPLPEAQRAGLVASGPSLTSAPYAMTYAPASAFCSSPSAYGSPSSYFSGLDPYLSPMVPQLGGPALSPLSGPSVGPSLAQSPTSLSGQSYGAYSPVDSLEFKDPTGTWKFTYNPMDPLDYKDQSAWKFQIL
ELF4, sequence (Q99607 whole entry): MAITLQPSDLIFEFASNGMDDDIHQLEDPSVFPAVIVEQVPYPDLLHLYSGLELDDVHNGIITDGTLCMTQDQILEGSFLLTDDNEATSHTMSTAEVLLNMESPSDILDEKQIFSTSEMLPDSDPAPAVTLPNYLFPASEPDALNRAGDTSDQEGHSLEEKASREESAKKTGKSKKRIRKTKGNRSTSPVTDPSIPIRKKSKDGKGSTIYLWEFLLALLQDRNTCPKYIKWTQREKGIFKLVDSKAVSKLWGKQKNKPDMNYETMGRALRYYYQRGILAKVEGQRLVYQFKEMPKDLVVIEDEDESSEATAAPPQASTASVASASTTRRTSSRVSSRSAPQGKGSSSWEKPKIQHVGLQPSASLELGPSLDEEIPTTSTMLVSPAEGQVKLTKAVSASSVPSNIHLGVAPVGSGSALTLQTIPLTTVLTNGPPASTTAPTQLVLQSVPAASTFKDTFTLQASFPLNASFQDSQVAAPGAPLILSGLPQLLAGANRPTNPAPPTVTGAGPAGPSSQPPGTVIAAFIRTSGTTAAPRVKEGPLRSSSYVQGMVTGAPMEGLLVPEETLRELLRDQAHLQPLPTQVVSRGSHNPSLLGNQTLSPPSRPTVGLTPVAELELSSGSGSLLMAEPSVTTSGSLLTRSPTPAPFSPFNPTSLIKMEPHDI
ETV5, sequence (P41161 whole entry): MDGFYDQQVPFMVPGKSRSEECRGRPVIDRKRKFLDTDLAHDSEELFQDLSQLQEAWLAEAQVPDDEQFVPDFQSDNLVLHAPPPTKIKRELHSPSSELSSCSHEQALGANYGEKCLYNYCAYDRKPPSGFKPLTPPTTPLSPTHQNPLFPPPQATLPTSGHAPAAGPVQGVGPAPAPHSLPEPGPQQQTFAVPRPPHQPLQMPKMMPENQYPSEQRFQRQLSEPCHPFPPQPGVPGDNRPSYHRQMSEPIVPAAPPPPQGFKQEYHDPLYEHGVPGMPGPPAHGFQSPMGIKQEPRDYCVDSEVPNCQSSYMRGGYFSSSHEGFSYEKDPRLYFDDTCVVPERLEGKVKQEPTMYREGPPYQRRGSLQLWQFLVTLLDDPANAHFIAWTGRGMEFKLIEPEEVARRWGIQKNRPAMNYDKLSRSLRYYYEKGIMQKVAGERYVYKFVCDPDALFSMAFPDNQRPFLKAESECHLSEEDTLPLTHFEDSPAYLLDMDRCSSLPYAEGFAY
ETV1, sequence (P50549 whole entry): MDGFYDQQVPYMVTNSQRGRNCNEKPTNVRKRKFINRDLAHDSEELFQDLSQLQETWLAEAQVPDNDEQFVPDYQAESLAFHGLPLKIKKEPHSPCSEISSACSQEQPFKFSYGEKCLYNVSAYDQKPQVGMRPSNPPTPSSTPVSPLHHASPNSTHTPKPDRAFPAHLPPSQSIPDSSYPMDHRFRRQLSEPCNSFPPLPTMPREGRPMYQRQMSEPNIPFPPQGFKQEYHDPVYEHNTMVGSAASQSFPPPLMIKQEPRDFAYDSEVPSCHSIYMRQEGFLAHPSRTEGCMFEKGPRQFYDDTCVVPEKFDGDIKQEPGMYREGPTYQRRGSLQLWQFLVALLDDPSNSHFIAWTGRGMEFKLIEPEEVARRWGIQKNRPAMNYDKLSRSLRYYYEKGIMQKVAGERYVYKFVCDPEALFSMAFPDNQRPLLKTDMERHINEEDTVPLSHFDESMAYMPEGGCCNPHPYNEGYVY
HSF1, sequence (Q00613 whole entry): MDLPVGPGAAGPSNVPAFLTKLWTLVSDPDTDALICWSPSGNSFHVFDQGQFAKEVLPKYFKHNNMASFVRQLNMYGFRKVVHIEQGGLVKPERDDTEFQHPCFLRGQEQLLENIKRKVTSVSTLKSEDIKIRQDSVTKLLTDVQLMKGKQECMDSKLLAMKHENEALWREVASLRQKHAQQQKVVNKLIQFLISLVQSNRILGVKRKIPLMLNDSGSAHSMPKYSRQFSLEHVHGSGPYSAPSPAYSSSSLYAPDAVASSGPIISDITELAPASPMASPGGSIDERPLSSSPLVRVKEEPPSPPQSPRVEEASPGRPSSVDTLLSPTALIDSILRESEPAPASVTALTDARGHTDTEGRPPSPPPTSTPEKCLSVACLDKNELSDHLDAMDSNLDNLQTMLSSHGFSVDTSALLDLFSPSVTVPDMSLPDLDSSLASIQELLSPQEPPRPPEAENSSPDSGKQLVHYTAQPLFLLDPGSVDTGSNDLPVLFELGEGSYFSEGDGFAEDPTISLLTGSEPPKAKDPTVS

Take CACGTT: the binding signal in assay [1] is 1.26 fold enrichment (6-mer frequency, TF over GST control); in assay [2] it was 1.3 fold enrichment (6-mer frequency, TF over GST control); in assay [3], 1.11 fold enrichment (6-mer frequency, TF over GST control); in assay [4], 1.33 fold enrichment (6-mer frequency, TF over GST control); in assay [5], 1.31 fold enrichment (6-mer frequency, TF over GST control); in [6] it was 1.29 fold enrichment (6-mer frequency, TF over GST control). Also, the binding signal in [7] was 1.36 fold enrichment (6-mer frequency, TF over GST control); in assay [8] it was 1 fold enrichment (6-mer frequency, TF over GST control); in assay [9] it was 1.08 fold enrichment (6-mer frequency, TF over GST control); in [10], 1.21 fold enrichment (6-mer frequency, TF over GST control); in [11], 1.36 fold enrichment (6-mer frequency, TF over GST control); in assay [12], 1.21 fold enrichment (6-mer frequency, TF over GST control). The binding signal in assay [13] was 1.3 fold enrichment (6-mer frequency, TF over GST control); in assay [14], 1.18 fold enrichment (6-mer frequency, TF over GST control); in assay [15], 1.35 fold enrichment (6-mer frequency, TF over GST control); in [16], 1.12 fold enrichment (6-mer frequency, TF over GST control); in assay [17], 1.19 fold enrichment (6-mer frequency, TF over GST control); in assay [18] it was 1.27 fold enrichment (6-mer frequency, TF over GST control).

Source of the values: publication PMC7862700, “An all-to-all approach to the identification of sequence-specific readers for epigenetic DNA modifications on cytosine”.
